Measurements from article PMC5540273 (PLoS ONE, 2017).

Assays:
Details in all cases: concentration: 1 μM, replicates: in singlicate; n = 1
ACVR2B = test system: ACVR2B
ACVRL1 = test system: ACVRL1
ADCK3 = test system: T1, ADCK3
T1 construct: gene CABC1

ADCK4 = test system: ADCK4
AKT1 = test system: AKT1
AKT2 = test system: AKT2
AKT3 = test system: AKT3
ALK = test system: ALK
AMPK-alpha1 = test system: T2, AMPK-alpha1
T2 construct: gene PRKAA1

AMPK-alpha2 = test system: T3, AMPK-alpha2
T3 construct: gene PRKAA2
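Note: KINOMEscan kinase panel screen.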

SMILES	%Inh (ACVR2B) [%]	%Inh (ACVRL1) [%]	%Inh (ADCK3) [%]	%Inh (ADCK4) [%]	%Inh (AKT1) [%]	%Inh (AKT2) [%]	%Inh (AKT3) [%]	%Inh (ALK) [%]	%Inh (AMPK-alpha1) [%]	%Inh (AMPK-alpha2) [%]
NC(=O)c1nnc2ccccc2c1N	24	0	81	1	7	0	0	24	25	6
O=C(Nc1ccc2c(c1)OCO2)NC1CCN(c2ccnc(Nc3ccc(F)cc3)n2)C1 (stereo not drawn) [GSK1379724]	0	0	6	36	0	0	0	29	10	0
O=C(Nc1ccccc1)Nc1cccc(Oc2ccc3nccn3n2)c1	6	0	5	18	32	0	20	17	11	0
Cc1ccc(NC(=O)Nc2cccc(Cl)c2)cc1-c1ccc(C(=O)Nc2ccncc2)cc1 [GSK1398468]	1	0	5	34	0	8	0	20	7	13
Cl.Oc1ccc(-c2nc(-c3ccccc3)[nH]c2-c2ccncc2)cc1 [SB-428218]	13	0	5	82	0	18	0	44	0	0
Fc1cc(Cl)ccc1Nc1ccnc2cc(-c3ccc(CN4CCCCC4)o3)ccc12 [GW560116]	52	0	0	38	0	0	0	4	0	0
CS(=O)(=O)c1ccc(-c2nc3n(c2-c2ccncc2)CCC3)cc1 [SKF-105942]	0	0	11	58	0	100	0	28	24	0
O=C(Nc1n[nH]c2cc(-c3cccc(F)c3F)ccc12)C1CC1 [SB-733894]	18	29	6	0	0	0	1	0	0	0
COc1ccccc1-c1ccc2c(NC(=O)C3CC3)n[nH]c2n1 [SB-711239]	52	0	11	19	0	2	3	18	5	13
CC(C)(C)c1ccc(C(=O)Nc2cn3cc(Cl)ccc3n2)cc1	9	0	5	0	5	0	0	3	0	16
Cc1cccc(-c2cc(Nc3ccncc3)c3ccccc3n2)n1 [GSK223675]	0	0	0	11	0	0	0	26	0	8
COc1ccc2nc(-c3cccc(C)n3)nc(Nc3ccncc3)c2c1 [GSK204919]	0	0	25	3	0	5	0	24	0	16
Nc1ncnc2[nH]c(-c3ccccc3)nc12 [AH5015]	0	0	25	12	0	9	0	33	2	17
Cc1ccccc1-n1cnc2c(N)ncnc21 [SKF-97510]	0	0	8	0	8	0	0	0	0	0
Cn1cncc1-c1ccc2ncnc(Nc3ccc(OCc4ccccc4)cc3)c2c1 [GW320571]	16	23	27	15	0	20	10	21	35	20
COc1cccc(NC(=O)NC2CCN(c3ccnc(Nc4ccc(F)cc4)n3)C2)c1 (stereo not drawn) [GSK1379721]	4	0	1	22	0	0	0	24	0	0
COc1cc2ncnc(Nc3ccc4nc(-c5ccccc5)[nH]c4c3)c2cc1OC.Cl [GW282450]	0	0	10	16	0	0	0	0	0	0
COc1ccc(Nc2nccc(-c3cccc(NC(=O)c4cc5cc(F)ccc5[nH]4)c3)n2)cc1 [GSK1229782]	19	0	8	61	0	18	31	29	34	18
